Experimental data: PubChem BioAssay (EPA / NIEHS)
“And” between values parts separate entries of the source, which are not always exact repeats. Identical values can stand only once. The source made the active and inactive calls. How the source made its calls: active means hit-call score of the fitted dose curve at least 0.9, where 1 is the maximum; inactive means score below 0.9.

Legend:
[1] = target: Paired box protein Pax-6 (Homo sapiens) (UniProt P26367); assay: ATG_Pax6_CIS: Attagene CIS-FACTORIAL HepG2 Assay for human Paired Box 6 (PAX6) (AID 2282956); settings: HepG2 CIS-FACTORIAL PAX6 reporter transcription, RNA readout; actives raise or lower the signal
Sequence of Paired box protein Pax-6 (Homo sapiens) (P26367 whole entry, looked up): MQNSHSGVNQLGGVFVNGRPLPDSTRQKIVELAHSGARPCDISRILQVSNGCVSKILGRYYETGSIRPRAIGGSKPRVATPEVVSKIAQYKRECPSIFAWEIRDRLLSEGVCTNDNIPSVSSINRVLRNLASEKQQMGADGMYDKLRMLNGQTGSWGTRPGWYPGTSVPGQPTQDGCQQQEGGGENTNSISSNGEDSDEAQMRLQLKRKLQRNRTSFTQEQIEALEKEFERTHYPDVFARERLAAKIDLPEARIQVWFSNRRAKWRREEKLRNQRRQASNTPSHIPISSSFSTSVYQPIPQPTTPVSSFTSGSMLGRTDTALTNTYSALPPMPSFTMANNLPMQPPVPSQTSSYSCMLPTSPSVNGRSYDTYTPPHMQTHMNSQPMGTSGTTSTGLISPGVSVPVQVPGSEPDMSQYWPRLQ
How it was run: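 Fluorescent RT-PCR products separated by capillary electrophoresis report PAX6-linked promoter mRNA in HepG2 cells 24 h post-dose. Curves fitted bidirectionally, DMSO as negative control.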

[2] = ATG_PXRE_CIS: Attagene CIS-FACTORIAL HepG2 Assay for human Pregnane X Receptor Element (PXRE) (AID 2282957); settings: HepG2 Attagene CIS-FACTORIAL PXRE reporter, mRNA; actives raise or lower the signal
How it was run: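 Fluorescent capillary electrophoresis of amplified reporter cDNA gave the signal, collected 24 h after dosing HepG2 cells that held transfected cis-element reporter constructs.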

[3] = ATG_PPRE_CIS: Attagene CIS-FACTORIAL HepG2 Assay for human Peroxisome Proliferator-activated Response Element (PPRE) (AID 2282958); settings: HepG2 PPRE cis-element reporter, Attagene transcription factor profiling; actives raise or lower the signal
How it was run: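 PPRE activity in HepG2: transient cis-reporter transfection, 24 h compound incubation, reporter mRNA by RT-PCR and CE fluorescence; gain/loss fitted against DMSO.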

[4] = ATG_Sox_CIS: Attagene CIS-FACTORIAL HepG2 Assay for human SRY-box transcription factor (SOX) (AID 2282960); settings: HepG2 Attagene cis-factorial SOX reporter, mRNA; actives raise or lower the signal
How it was run: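 HepG2, cis reporter units, 24 h exposure. Reporter mRNA: RT-PCR → FAM labelling → HpaI → CE fluorescence. Bidirectional fit vs DMSO.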

[5] = target: Transcription factor Sp1 (Homo sapiens) (UniProt P08047); assay: ATG_Sp1_CIS: Attagene CIS-FACTORIAL HepG2 Assay for human Specificity Protein 1 (Sp1) (AID 2282961); settings: HepG2 Sp1 cis-reporter transcription, actives raise or lower the signal
Sequence of Transcription factor Sp1 (Homo sapiens) (P08047 whole entry, looked up, the tested form may be a part): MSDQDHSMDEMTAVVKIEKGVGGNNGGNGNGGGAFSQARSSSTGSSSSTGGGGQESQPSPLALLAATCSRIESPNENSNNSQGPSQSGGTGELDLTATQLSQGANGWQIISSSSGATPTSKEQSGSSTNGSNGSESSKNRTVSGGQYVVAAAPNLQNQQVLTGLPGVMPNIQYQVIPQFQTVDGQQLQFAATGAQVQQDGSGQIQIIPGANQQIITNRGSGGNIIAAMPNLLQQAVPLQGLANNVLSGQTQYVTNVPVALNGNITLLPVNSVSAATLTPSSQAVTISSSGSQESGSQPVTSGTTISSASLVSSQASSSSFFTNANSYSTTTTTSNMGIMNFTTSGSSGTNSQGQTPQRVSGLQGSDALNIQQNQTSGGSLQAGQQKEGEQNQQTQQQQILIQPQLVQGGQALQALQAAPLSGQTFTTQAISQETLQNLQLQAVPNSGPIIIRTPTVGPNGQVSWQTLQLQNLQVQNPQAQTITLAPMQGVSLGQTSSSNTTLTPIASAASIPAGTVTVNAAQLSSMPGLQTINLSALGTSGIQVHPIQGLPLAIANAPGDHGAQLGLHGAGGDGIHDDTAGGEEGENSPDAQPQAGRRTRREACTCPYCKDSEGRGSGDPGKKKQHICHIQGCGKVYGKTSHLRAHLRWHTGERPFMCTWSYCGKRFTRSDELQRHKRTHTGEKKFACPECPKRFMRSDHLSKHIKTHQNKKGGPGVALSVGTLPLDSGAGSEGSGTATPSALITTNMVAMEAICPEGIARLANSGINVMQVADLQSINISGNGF
How it was run: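 Liver-derived HepG2 cells, cis-element reporter library, 24 h treatment; RNA isolated, cDNA amplified with reporter-specific primers, FAM-labeled fragments sized on capillary analyzer. DMSO baseline, bidirectional curve fit.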

[6] = ATG_SREBP_CIS: Attagene CIS-FACTORIAL HepG2 Assay for human Sterol Regulatory Element Binding (SREBP) (AID 2282962); settings: HepG2 Attagene cis-factorial SREBP reporter, mRNA; actives raise or lower the signal
How it was run: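 Endogenous factor activity is measured in HepG2 through multiplexed reporter units under cis-element control. Following a 24 h incubation, reporter transcripts are reverse-transcribed, PCR-amplified and sized by capillary electrophoresis; activity is fitted in both directions relative to DMSO.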

[7] = target: Signal transducer and activator of transcription 3 (Homo sapiens) (UniProt P40763); assay: ATG_STAT3_CIS: Attagene CIS-FACTORIAL HepG2 Assay for human Signal Transducer and Activator of Transcription 3 (STAT3) (AID 2282963); settings: HepG2, Attagene cis-factorial STAT3 reporter transcription; actives raise or lower the signal
Sequence of Signal transducer and activator of transcription 3 (Homo sapiens) (P40763 whole entry, looked up): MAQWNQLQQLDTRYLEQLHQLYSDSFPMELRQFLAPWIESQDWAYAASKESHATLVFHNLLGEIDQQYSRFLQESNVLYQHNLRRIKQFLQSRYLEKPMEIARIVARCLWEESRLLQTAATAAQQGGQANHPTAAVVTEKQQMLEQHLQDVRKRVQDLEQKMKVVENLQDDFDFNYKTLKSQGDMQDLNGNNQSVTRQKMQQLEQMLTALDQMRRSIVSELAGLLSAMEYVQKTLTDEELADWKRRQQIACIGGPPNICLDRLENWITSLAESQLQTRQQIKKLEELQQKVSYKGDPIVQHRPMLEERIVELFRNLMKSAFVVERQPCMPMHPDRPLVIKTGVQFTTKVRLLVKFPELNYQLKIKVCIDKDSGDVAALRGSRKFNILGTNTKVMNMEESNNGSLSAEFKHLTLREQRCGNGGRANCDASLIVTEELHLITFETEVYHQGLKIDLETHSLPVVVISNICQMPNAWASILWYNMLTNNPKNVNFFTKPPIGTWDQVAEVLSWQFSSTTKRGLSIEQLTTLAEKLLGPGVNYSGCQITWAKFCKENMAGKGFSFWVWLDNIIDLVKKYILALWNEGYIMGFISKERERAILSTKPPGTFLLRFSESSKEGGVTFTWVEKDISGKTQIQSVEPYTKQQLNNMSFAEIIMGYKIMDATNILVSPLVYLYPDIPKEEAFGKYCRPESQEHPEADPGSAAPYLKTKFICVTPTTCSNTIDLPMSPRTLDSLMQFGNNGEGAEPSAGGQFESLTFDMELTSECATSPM
How it was run: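 Readout is reporter transcript quantified by RT-PCR and capillary electrophoresis, with 6-FAM primer extension and HpaI digestion. Total RNA is taken 24 h after dosing transiently transfected HepG2 carrying cis-regulated reporter units. Bidirectional fit against DMSO.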

[8] = ATG_TA_CIS: Attagene CIS-FACTORIAL HepG2 Assay for human TA Basal Promoter (AID 2282964); settings: HepG2 Attagene CIS-factorial TA basal promoter reporter; actives raise or lower the signal
How it was run: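 Transient MRTU transfection of HepG2 preceded 24 h compound exposure. Reporter mRNA levels were then read by RT-PCR with capillary electrophoresis, and this background-control endpoint was fitted bidirectionally to DMSO.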

[9] = ATG_TCF_b_cat_CIS: Attagene CIS-FACTORIAL HepG2 Assay for human T-Cell-Factor with beta-catenin (TCF/b-cat) (AID 2282965); settings: HepG2 TCF/beta-catenin cis-reporter transcription, actives raise or lower the signal
How it was run: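 Endogenous TCF/LEF activity read as reporter transcript level via RT-PCR and capillary electrophoresis fluorescence in transfected HepG2, 24 h exposure; gain or loss of signal fitted against DMSO controls.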

[10] = ATG_RORE_CIS: Attagene CIS-FACTORIAL HepG2 Assay for human RAR-related Orphan Receptor Element (RORE) (AID 2282959); settings: HepG2 Attagene cis-factorial RORE reporter, mRNA; actives raise or lower the signal
How it was run: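 A 24-hour exposure of transfected HepG2 hepatoma cells precedes RNA isolation and reporter RT-PCR. Labeled products are digested with HpaI and resolved by capillary electrophoresis, with gain or loss of signal scored relative to DMSO.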

For `COP(=O)(OC)SCn1c(=O)oc2cc(Cl)cnc21`, the outcome [1] was “inactive”, the AC50 [2] was 8.16 µM (active) and the outcome [3] was “inactive”. For the same compound, the outcome [4] was “inactive”, the outcome [5] was “inactive” and the outcome [6] was “inactive”. For the same compound, the outcome [7] was “inactive”, the outcome [8] was “inactive” and the AC50 [9] was 10 µM (active).
For `COP(=O)(NC(C)=O)SC` (stereo not drawn), the outcome [1] was “inactive”, the AC50 [2] was 30.5 µM (active) and the outcome [3] was “inactive”. For the same compound, the outcome [4] was “inactive”, the outcome [5] was “inactive” and the outcome [6] was “inactive”. The outcome [7] was “inactive”, the outcome [8] was “inactive” and the outcome [9] was “inactive”.
With `C#CCC1=C(C)C(OC(=O)C2C(C=C(C)C)C2(C)C)CC1=O` (stereo not drawn) the AC50 [1] was 72.1 µM (active), the AC50 [2] was 1.15 µM (active) and the AC50 [3] was 13.2 µM (active). The AC50 [4] was 82 µM (active), the AC50 [5] was 50 µM (active) and the AC50 [6] was 31 µM (active). The outcome [7] was “inactive”, the outcome [8] was “inactive” and the AC50 [9] was 38.7 µM (active).
In the case of `COc1cc(OC)nc(Sc2cccc(Cl)c2C(=O)O)n1`, the outcome [1] is reported as “inactive”, the outcome [2] is reported as “inactive” and the outcome [10] is reported as “inactive”. For the same compound, the outcome [4] was “inactive”, the outcome [5] was “inactive” and the outcome [6] was “inactive”. For the same compound, the outcome [7] was “inactive”, the outcome [8] was “inactive” and the outcome [9] was “inactive”.
With `CSc1nc(NC(C)C)nc(NC(C)C)n1` the outcome [1] was “inactive”, the AC50 [2] was 4.94 µM (active) and the outcome [10] was “inactive”. The outcome [4] was “inactive”, the outcome [5] was “inactive” and the outcome [6] was “inactive”. The outcome [7] was “inactive”, the outcome [8] was “inactive” and the outcome [9] was “inactive”.
With `N#CSCSC#N` the outcome [1] was “inactive”, the AC50 [2] was 1.26 µM (active) and the outcome [3] was “inactive”. The outcome [4] was “inactive”, the outcome [5] was “inactive” and the outcome [6] was “inactive”. The outcome [7] was “inactive”, the outcome [8] was “inactive” and the outcome [9] was “inactive”.
In the case of `CC(C1CC1)C(O)(Cn1cncn1)c1ccc(Cl)cc1` (stereo not drawn), the outcome [1] is reported as “inactive”, the AC50 [2] is reported as 24.8 µM (active) and the outcome [3] is reported as “inactive”. The outcome [4] was “inactive”, the outcome [5] was “inactive” and the outcome [6] was “inactive”. The outcome [7] was “inactive”, the outcome [8] was “inactive” and the outcome [9] was “inactive”.
For `CON=C(C(=O)OC)c1ccccc1CON=C(C)c1cccc(C(F)(F)F)c1`, the outcome [1] was “inactive”, the AC50 [2] was 32.1 µM (active) and the outcome [3] was “inactive”. The outcome [4] was “inactive”, the outcome [5] was “inactive” and the outcome [6] was “inactive”. For the same compound, the outcome [7] was “inactive”, the outcome [8] was “inactive” and the outcome [9] was “inactive”.
With `CCNc1nc(Cl)nc(NC(C)(C)C#N)n1` the outcome [1] was “inactive”, the AC50 [2] was 29.2 µM (active) and the outcome [3] was “inactive”. The outcome [4] was “inactive”, the outcome [5] was “inactive” and the outcome [6] was “inactive”. The outcome [7] was “inactive”, the outcome [8] was “inactive” and the outcome [9] was “inactive”.
In the case of `CN(C)[C@@H]1C(=O)C(C(N)=O)=C(O)[C@@]2(O)C(=O)C3=C(O)c4c(O)cccc4[C@@](C)(O)[C@H]3[C@H](O)[C@@H]12`, the outcome [1] is reported as “inactive”, the AC50 [2] is reported as 65 µM (active) and 26.5 µM (active) and 34.9 µM (active) and the outcome [4] is reported as “inactive”. For the same compound, the outcome [5] was “inactive”, the outcome [6] was “inactive” and the outcome [7] was “inactive”. The outcome [8] was “inactive” and the outcome [9] was “inactive”.
In the case of `Cc1ccn2nc(S(=O)(=O)Nc3c(F)cccc3F)nc2n1`, the outcome [1] is reported as “inactive”, the AC50 [2] is reported as 9.86 µM (active) and the outcome [3] is reported as “inactive”. For the same compound, the outcome [4] was “inactive”, the outcome [5] was “inactive” and the outcome [6] was “inactive”. The outcome [7] was “inactive”, the outcome [8] was “inactive” and the outcome [9] was “inactive”.
With `C#CC(C)(C)NC(=O)c1cc(Cl)cc(Cl)c1` the outcome [1] was “inactive”, the AC50 [2] was 7.44 µM (active) and the outcome [4] was “inactive”. The outcome [5] was “inactive”, the AC50 [6] was 50 µM (active) and the outcome [7] was “inactive”. For the same compound, the outcome [8] was “inactive” and the outcome [9] was “inactive”.
With `CC[C@H](C)[C@H]1O[C@]2(C=C[C@@H]1C)C[C@@H]1C[C@@H](C/C=C(\C)[C@@H](O[C@H]3C[C@H](OC)[C@@H](O[C@H]4C[C@H](OC)[C@@H](NC)[C@H](C)O4)[C@H](C)O3)[C@@H](C)/C=C/C=C3\CO[C@@H]4[C@H](O)C(C)=C[C@@H](C(=O)O1)[C@]34O)O2` the outcome [1] was “inactive”, the outcome [2] was “inactive” and the outcome [4] was “inactive”. The outcome [5] was “inactive”, the outcome [6] was “inactive” and the outcome [7] was “inactive”. The outcome [8] was “inactive” and the outcome [9] was “inactive”.
For `COP(=O)(OC)OC(Br)C(Cl)(Cl)Br` (stereo not drawn), the outcome [1] was “inactive”, the outcome [2] was “inactive” and the outcome [3] was “inactive”. For the same compound, the outcome [4] was “inactive”, the outcome [5] was “inactive” and the outcome [6] was “inactive”. For the same compound, the outcome [7] was “inactive”, the outcome [8] was “inactive” and the outcome [9] was “inactive”.
In the case of `CCc1cccc(C)c1N(C(=O)CCl)C(C)COC` (stereo not drawn), the outcome [1] is reported as “inactive”, the AC50 [2] is reported as 0.603 µM (active) and the outcome [4] is reported as “inactive”. For the same compound, the outcome [5] was “inactive”, the outcome [6] was “inactive” and the outcome [7] was “inactive”. For the same compound, the outcome [8] was “inactive” and the outcome [9] was “inactive”.
For `CCOP(=O)(SC(C)CC)N1CCSC1=O` (stereo not drawn), the outcome [1] was “inactive”, the AC50 [2] was 22.9 µM (active) and the outcome [3] was “inactive”. The outcome [4] was “inactive”, the outcome [5] was “inactive” and the outcome [6] was “inactive”. For the same compound, the outcome [7] was “inactive”, the outcome [8] was “inactive” and the outcome [9] was “inactive”.
With `CCOP(=S)(OCC)Oc1cc(C)nc(C(C)C)n1` the outcome [1] was “inactive”, the AC50 [2] was 4.15 µM (active) and the AC50 [3] was 26 µM (active). For the same compound, the outcome [4] was “inactive”, the outcome [5] was “inactive” and the AC50 [6] was 21.7 µM (active). The outcome [7] was “inactive”, the outcome [8] was “inactive” and the outcome [9] was “inactive”.
With `CCCCSP(=O)(SCCCC)SCCCC` the outcome [1] was “inactive”, the AC50 [2] was 12.9 µM (active) and the AC50 [3] was 11.7 µM (active). The AC50 [4] was 76.7 µM (active), the AC50 [5] was 50 µM (active) and the AC50 [6] was 20.1 µM (active). The AC50 [7] was 50 µM (active), the AC50 [8] was 80.2 µM (active) and the outcome [9] was “inactive”.
